# Assay outcomes as filed in PubChem BioAssay.
# USP2a inh: USP2a (human) protease inhibition | O75604 | USP2 core, Ub-CHOP2 coupled fluorogenic reporter, 485/531 | Potency, µM (top dose mostly 38.3 µM), actives largely listed as inhibitors | 330,000 compounds, 0.01% hits
# Target sequence (O75604 whole entry, looked up): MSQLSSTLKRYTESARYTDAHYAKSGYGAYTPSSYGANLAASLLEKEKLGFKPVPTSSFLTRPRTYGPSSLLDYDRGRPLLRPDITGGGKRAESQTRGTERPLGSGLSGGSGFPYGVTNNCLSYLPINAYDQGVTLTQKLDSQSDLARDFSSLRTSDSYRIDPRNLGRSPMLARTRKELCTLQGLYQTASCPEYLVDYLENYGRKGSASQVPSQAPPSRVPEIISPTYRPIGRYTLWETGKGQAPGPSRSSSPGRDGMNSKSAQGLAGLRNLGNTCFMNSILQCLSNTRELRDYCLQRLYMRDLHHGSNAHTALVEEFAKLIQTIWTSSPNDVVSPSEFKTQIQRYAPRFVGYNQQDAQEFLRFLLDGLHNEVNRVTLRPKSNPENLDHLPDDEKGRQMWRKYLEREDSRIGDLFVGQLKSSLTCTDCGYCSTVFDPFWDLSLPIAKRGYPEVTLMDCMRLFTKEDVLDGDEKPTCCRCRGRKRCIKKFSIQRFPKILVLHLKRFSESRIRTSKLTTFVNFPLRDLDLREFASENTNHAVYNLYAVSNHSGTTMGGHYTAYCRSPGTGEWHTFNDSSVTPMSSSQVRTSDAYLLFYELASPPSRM
#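 Cell-free coupled assay: 10nM USP2 core preincubated 30min RT with compound in Tris-HCl pH 8.0/CaCl2/CHAPS buffer, then 25nM Ub-CHOP2 and 25nM reporter substrate; fluorescence (Ex 485/Em 531) read after 60min RT, normalized to NEM inhibition, concentration-response curves fitted.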
# S2 tox: viability counter-screen for ATXN expression inhibitors; S2 cells (HEK-293 line with an ATXN2-luciferase reporter) viability, CellTiter-Fluor protease fluorescence, 24 h; Potency, µM (highest dose often 56.7 µM), usual class: cytotoxic; 400,000 compounds, 0.49% hits; AID 651635; further: nearly all actives have a fitted effect of over 40% in size
# IL1B secr inh: inflammasome signaling inhibition, IL-1 beta readout; THP-1 LPS/ATP IL-1B secretion, AlphaLISA, 16 h; hits give low values; activity change, % at 57.5 µM; 360,000 compounds, 4.7% hits; in the data active means activity change below about -50%; inconclusive means mostly about -30% to -49%
#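 Secreted IL-1B measured by AlphaLISA bead assay after 16 h compound exposure of THP-1 cells; compounds (final up to 57.5 uM) added 1 h before LPS (250 ng/mL) and ATP (1.25 mM) stimulation; lower signal means less secretion.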
# ATXN2 expr inh: ATXN2 expression inhibition; HEK-293 ATXN2-luciferase reporter, luminescence, 24 h; Potency, µM (doses to about 57 µM), most hits filed as inhibitors; 360,000 compounds, 0.72% hits; further: nearly all actives have a fitted effect of over 55% in size
#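 ATXN2-luciferase reporter cells (luciferase flanked by upstream and downstream ATXN2 gene portions) were treated 24 h at 37 °C with compounds at up to 57 uM. SteadyGlo luminescence gave expression; GF-AFC fluorescence gave viability.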
# USP1-UAF1 inh: inhibitors of human USP1/UAF1 deubiquitinase; O94782; recombinant USP1/UAF1, Ub-Rhodamine cleavage fluorescence; Potency, µM (titrated, usually from 57.1 µM), usual class: inhibitors; 390,000 compounds, 0.23% hits; further: nearly all actives have a fitted effect of over 60% in size
#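 High-throughput fluorogenic screen: 1nM USP1/UAF1 complex, Ub-Rho substrate 150nM final, 50mM HEPES pH 7.8 with 0.5mM EDTA, 0.1 mg/ml BSA, 1mM TCEP and 0.01% Tween-20.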
# Hits are given with their value; 0 = inactive; ? = inconclusive; - = not tested or not shown. The list is not random: actives were taken first. Their share in the collection is about 4.8%. Unless noted, the call rests on the fitted dose curve; in most records, active means well fitted curve in the direction sought with a large enough effect; inconclusive means small, poorly fitted or top-dose-only effect, or another doubt; inactive means no such curve, though single readings can be large; an effect the other way counts as inactive or inconclusive.
SMILES,USP2a inh,S2 tox,IL1B secr inh,ATXN2 expr inh,USP1-UAF1 inh
O=S(=O)(c1cccc2ccccc12)N1CCSC1,0,0,0,0,0
COc1cc(CNCc2ccccn2)ccc1OCc1ccc(Cl)cc1,0,0,-57.2,0,0
O=C(Nc1cccc(O)c1)c1noc2c1CCc1ccccc1-2,0,?,-83,0,0
COc1cc(-c2ccc(C(F)(F)F)cn2)cc2c1OCCN(S(=O)(=O)C[C@]13CC[C@H](CC1=O)C3(C)C)C2,-,0,-,-,-
CCOc1ncccc1C(=O)N1CCN(C(c2ccccc2)c2ccccc2)CC1,0,?,-90.3,0,0
O=c1[nH]c(C2CCN(S(=O)(=O)/C=C/c3ccccc3)CC2)nc2c1nnn2Cc1ccc(F)cc1,0,0,-54,0,0
OCC1(Cc2ccc(Cl)cc2)CCN(Cc2ccccc2F)CC1,0,0,0,0,0
Cc1cc(/C=C2/NC(=S)NC2=O)c(C)n1-c1cccnc1,0,0,0,0,0
COc1ccc2nc(NC(=O)C3CCCN(S(=O)(=O)c4cccs4)C3)sc2c1 (stereo not drawn),0,0,-58.7,0,0
COc1cc(/C=C/c2cc(C(F)(F)F)[nH]c(=O)n2)cc(OC)c1OC,0,?,-101.1,?,0
C/C(=N\Nc1nc(C)c(C)s1)c1ccc([N+](=O)[O-])cc1,0,-,-87.7,29.9µM,0
OC(CNCCNc1ncccc1C(F)(F)F)COc1ccc(F)cc1 (stereo not drawn),0,0,-82,0,0
C[C@H]1CN([C@@H](C)CO)S(=O)(=O)c2ccc(C#CC3CC3)cc2O[C@H]1CN(C)C(=O)c1cccnc1,-,0,0,0,0
Cc1ccc(-n2nc3c([n+]2[O-])CCc2c-3no[n+]2[O-])cc1,0,?,-78,?,0
Clc1cccc(-c2nc(NCc3cccnc3)c3ccccc3n2)c1,0,0,-58.4,?,0
CC(=O)n1c(Cl)c(NC(=O)CCl)c2ccccc21,0,?,-101,?,0
CC1(c2nnnn2-c2ccc3c(c2)OCCO3)CCC(=O)N1CCCn1ccnc1 (stereo not drawn),-,0,0,0,-
CC(=O)Nc1ccc(Nc2ncnc3c2cnn3-c2ccccc2)cc1,0,0,0,0,0
COc1ccc(/C=C/C(O)=C2/C(=O)N(C)C3(C)CC2c2ccccc2O3)cc1 (stereo not drawn),0,0,-91,?,0
O=C(Cn1cnc2ccccc21)Nc1ccc(SC(F)F)cc1,0,0,-61.2,0,0
COc1ccc(CNC(=O)COC(=O)c2ccc(Br)c(S(=O)(=O)N3CCOCC3)c2)cc1,0,0,0,-,0
COc1ccccc1C(CCN(Cc1cccs1)C(C)=O)c1ccco1 (stereo not drawn),0,0,-98,0,0
COc1ccc(-c2cc(C(F)(F)F)nc(S(=O)(=O)CCCC(=O)Nc3cc(C)on3)n2)cc1OC,0,?,-110,?,0
COc1ccc(NC(=O)Cc2ccc(Cl)c(Cl)c2)cn1,0,0,0,-,0
CC(=O)Nc1ccc(N(C(=O)c2ccco2)C(C(=O)NC2CCCCC2)c2ccccc2)cc1 (stereo not drawn),0,0,-53,0,0
SMILES,USP2a inh,S2 tox,IL1B secr inh,ATXN2 expr inh,USP1-UAF1 inh
COC(=O)C1=C(C)N(CC2CC2)C(=NCc2cccc(C(F)(F)F)c2)N[C@H]1c1ccccc1,0,?,-57.6,?,?
CCN1/C(=C/c2cc[n+](CCCS(=O)(=O)[O-])c3ccccc23)Sc2ccccc21,0,0,0,-,0
CC(Sc1nccn1C)C(=O)c1c(N)n(C)c(=O)n(C)c1=O (stereo not drawn),0,0,0,0,0
CC(=O)n1c(-c2ccccc2)c(-c2ccccc2)n(C)c1=O,-,?,0,0,0
CCOc1ccccc1OCC(=O)Nc1ccc(N2CCCCC2)cc1,0,0,-79,0,0
Cc1ccc(-c2nnc(Nc3ccccc3)o2)cc1,0,0,0,22µM,0
CCN1CCc2nc3sc(C(=O)Nc4cccc(Cl)c4C)c(N)c3cc2C1,-,?,-,0,?
CCOc1ccc(/C=C/c2nc(C#N)c(NCCCOC)o2)cc1,0,-,0,0,0
OC1(c2ccc(Cl)cc2)CN(c2ccccc2)C2=[N+]1CCS2 (stereo not drawn),0,0,-78,-,?
CC(C)N(C(=O)COC(=O)c1ccccc1C(=O)c1ccc(Cl)c([N+](=O)[O-])c1)C(C)C,0,0,-102.4,?,0
CC(=O)N1CCc2c(sc(NC(=O)C3CCN(S(=O)(=O)c4cccs4)CC3)c2C(N)=O)C1,0,0,0,0,0
COc1ccc(CN2CCOc3c(cc(-c4ccc(OC)nn4)cc3OC)C2)c(O)c1,-,0,-,-,-
